KAT2A inh: GCN5L2 (KAT2A) acetyltransferase inhibition; Potency, µM (series often up to 58.9 µM), usual class: inhibitors; 390,000 tested, 0.21% active; AID 504327; GCN5L2 HAT assay, ThioGlo1 CoA-SH fluorescence; Q92830
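Free CoA generated was detected with ThioGlo1 (50uM) fluorescence at Ex340nm/Em540nm, read immediately and after 20 min at room temperature. Enzyme, 20 nM in HEPES pH 7.5 buffer, saw compounds 15 min before adding 75uM H3(1-25) peptide and 70uM acetyl-CoA.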
DT40 TDP1 CPT: growth inhibition of DT40 Tdp1-/-;hTDP1 cells with camptothecin (screen for TDP1 inhibitors). 420,000 tested, 12% active. AID 686979. chicken DT40 Tdp1-/-;hTDP1 cells + 20 nM CPT, ATP luminescence, 48 h. Potency, µM (series often up to 46.2 µM), most hits filed as inhibitors; note: nearly all actives have a fitted effect of over 55% in size
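Cell growth measured by CellTiter-Glo luminescence after a minimum 48 h, 37 C compound exposure with 20 nM CPT in Tdp1-knockout DT40 cells stably expressing hTDP1, seeded 400/well; qHTS titration format.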
PLK1 PBD inh: inhibitors of human PLK1 polo-box domain binding; P53350; Plk1 PBD binding of FITC phosphopeptide, fluorescence polarization; Potency, µM, actives largely listed as inhibitors; 360,000 tested, 2.8% active; AID 720504; note: series mostly up to about 57 µM; nearly all actives have a fitted effect of over 65% in size
TDP1 inh: inhibitors of human tyrosyl-DNA phosphodiesterase TDP1; Q9NUW8; Potency, µM (titrated, usually from 130 µM), most hits filed as inhibitors; AID 485290; recombinant TDP1, AlphaScreen DNA substrate cleavage; 350,000 tested, 0.28% active; note: nearly all actives have a fitted effect of over 40% in size
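Tdp1 1 nM final; 15 min RT w/ cpd; substrate 15 nM, 5 min; beads 10 ug/ml, 10 min; AlphaScreen read. Neg ctrl: no enzyme.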
VDR inh: inhibitors of human vitamin D receptor | 400,000 tested, 0.93% active | VDR-SRC2-3 peptide fluorescence polarization, 2 h | Potency, µM, most hits filed as inhibitors
Target sequence (P11473 whole entry, looked up): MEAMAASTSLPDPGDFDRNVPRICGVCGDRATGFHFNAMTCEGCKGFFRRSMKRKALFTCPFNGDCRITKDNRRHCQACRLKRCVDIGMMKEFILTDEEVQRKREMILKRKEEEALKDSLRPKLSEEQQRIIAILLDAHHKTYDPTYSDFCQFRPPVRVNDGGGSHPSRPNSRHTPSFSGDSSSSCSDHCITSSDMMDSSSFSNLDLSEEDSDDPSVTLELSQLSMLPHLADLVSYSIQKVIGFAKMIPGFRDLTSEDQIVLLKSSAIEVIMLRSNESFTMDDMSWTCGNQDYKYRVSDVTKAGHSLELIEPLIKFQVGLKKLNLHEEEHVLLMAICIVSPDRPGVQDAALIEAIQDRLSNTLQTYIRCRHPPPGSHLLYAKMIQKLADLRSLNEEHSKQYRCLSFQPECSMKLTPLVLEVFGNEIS
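After 23 nl compound addition and a short centrifugation, plates sat for 2 hours at ambient temperature; polarization of fluorescence then indicated loss of VDR binding to peptide SRC2-3.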
DT40 TDP1 no CPT: qHTS for Inhibitors of human tyrosyl-DNA phosphodiesterase 1 (TDP1): qHTS in cells in absence of CPT; DT40 Tdp1-/- hTDP1 cells, no CPT, ATP luminescence, 48 h; Potency, µM (series often up to 46.2 µM), actives largely listed as inhibitors; 420,000 tested, 15% active; AID 686978, 2013; note: nearly all actives have a fitted effect of over 55% in size
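Luminescent ATP content (CellTiter-Glo) served as the growth readout. Knockout chicken DT40 cells expressing human TDP1 were exposed to compounds without camptothecin for a minimum 48 hr at 37 °C.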
A number is an active result; - = inactive; ? = inconclusive; . = not tested or not shown; [ ] = dose if it differs, or a comment. Shown are actives, neighbours in structure and some others; about 18% of the full set was active somewhere. Calls come from the whole dose curve; as a rule, active = well fitted curve in the direction sought with a large enough effect; inconclusive = small, poorly fitted or top-dose-only effect, or another doubt; inactive = no such curve, though single readings can be large; an effect the other way counts as inactive or inconclusive.

SMILES	KAT2A inh	DT40 TDP1 CPT	PLK1 PBD inh	TDP1 inh	VDR inh	DT40 TDP1 no CPT
Cc1cc(-n2c(C)cc(C(=O)CSc3nc4ccccc4c(=O)n3Cc3ccco3)c2C)no1	-	23µM	-	-	-	21µM
CN1CCN(C(=S)Nc2ccccc2Cl)CC1	-	-	-	-	-	?
CCc1[nH]nc(C(=O)N2CCCC(N3CCN(c4ccccc4C)CC3)C2)c1C (configuration not stated)	-	16µM	-	-	-	?
CO/N=C\CC(=O)Nc1ccc(Cl)cc1Cl	-	12µM	21µM	-	?	21µM
C=CCN1C=C2C(=O)C(C)(OC(=O)c3cnc4ccccc4n3)C(=O)C=C2C=C1/C=C/COC (configuration not stated)	.	?	?	-[12.3 µM]	-	16.4µM
CCN1CCN(C(=O)c2cc3c(=O)n(C)c4ccccc4c3n2C)CC1	-	-	-	-	-	-
COCc1cc(=O)[nH]c(Nc2nc(C)c3ccccc3n2)n1	-	20.6µM	-	-	-	16.4µM
Cc1c(C(=O)NC(C)c2ccccc2)sc2ncnc(N(C)C3CCCCC3)c12 (configuration not stated)	-	6.5µM	.	-	-	?
Cc1cc(C)cc(NC(=O)c2cc(S(=O)(=O)N3CCCC3)ccc2F)c1	-	?	.	-	-	20.6µM
CC(=O)c1ccc(OCc2nnn(CC(=O)O)c2-c2ccccc2)cc1	.	-	-	.	.	-
COC(=O)c1ccc(Oc2cc(C)nc(SC)n2)cc1	-	4.1µM	12µM	-	?	2.9µM
CCCNC(=O)Nc1cc(OCC)c(N2CCOCC2)cc1OCC	-	?	-	-	-	18µM
Nn1c(SCc2cn3cc(Cl)ccc3n2)nnc1-c1ccncc1	-	-	11µM	-	?	-
COc1ccc(C)cc1NC(=O)C(NC(=O)c1cc(OC)c(OC)c(OC)c1)C(C)C (configuration not stated)	-	-	30µM	-	?	-
CCOC(=O)c1ccc2nc(C)c3c(c2c1)OC(C)C3 (configuration not stated)	-	-	-	-	-	-
CC(C)CN1CCC(=O)N([C@H](CSc2ccccc2)Cc2ccccc2)CC1	-	18µM	21µM	.	?	16µM
Cc1ccc(Sc2cnn(-c3ccccc3)c(=O)c2Cl)cc1	-	?	-	-	-	29µM
COc1cc(-c2coc3c(C(=O)NC4CCCCC4)cccc23)ccc1O	.	18µM	-	.	.	?
CCCCN1CCc2c1nc1ccc(Br)cc1c2N	-	?	-	-	-	23µM
NC(COCc1ccccc1)c1csc(Nc2ccc(C(F)(F)F)cn2)n1 (configuration not stated)	.	?	-	.	.	?
CC(C)Oc1cc(NC(=O)CS(=O)CC(=O)N(C)C)c(Cl)cc1Cl (configuration not stated)	-	-	-	-	-	-
O=C(O)CN1C(=O)/C(=C\c2cccc(OCc3ccccc3)c2)SC1=S	-	-	24µM	.	56µM	-
CCOC(=O)C1=C(COC(=O)/C=C/c2cc(OC)c(OC)c(OC)c2)NC(=O)NC1C (configuration not stated)	-	?	-	-	-	?
O=C(CN1C(=O)c2cccnc2Oc2ccc(Cl)cc21)NCCCc1ccccc1	-	23µM	-	-	-	?
CC(=O)c1ccc(Nc2nc(C(N)COCc3ccccc3)cs2)cc1 (configuration not stated)	.	23µM	-	.	.	?
SMILES	KAT2A inh	DT40 TDP1 CPT	PLK1 PBD inh	TDP1 inh	VDR inh	DT40 TDP1 no CPT
COc1cccc(C2CC(c3cccs3)=NN2C(=O)CSc2nc3c(cnn3-c3ccc(F)cc3)c(=O)[nH]2)c1OC (configuration not stated)	-	23µM	?	-	-	23µM
CCOc1ccc(OCC)c(NS(=O)(=O)c2cc(Br)cc3c2N(C(C)=O)C(C)C3)c1 (configuration not stated)	-	?	.	-	-	13µM
C[C@@H]1CN([C@@H](C)CO)C(=O)CCCn2nncc2CO[C@H]1CN(C)C(=O)C1CC1	.	-	-	.	.	-
COc1ccc(C(=O)c2ccc(Cl)cc2Cl)cc1	-	-	-	-	-	?
CCN1CCN(C(=O)c2c(C)nn(-c3ccc(F)cc3)c2-n2cccc2)CC1	-	.	.	-	-	.
CCOc1ccc(C(c2nnnn2C(C)(C)C)N2CCN(C(=O)c3ccco3)CC2)cc1 (configuration not stated)	-	-	-	.	-	-
CC(C)C(NCC(=O)Nc1ccccc1C(=O)NC1CC1)c1ccccc1 (configuration not stated)	-	16µM	-	-	-	?
Cc1ccc(Cn2c(SCc3ccc(C(=O)N4CCCCCC4)cc3)nc3ccncc32)cc1	-	?	.	-	-	21µM
Cn1c(CSCCOc2ccccc2)n[nH]c1=S	-	-	-	-	-	16µM
CN(C)c1ccc(/C=C/c2ccnc3c(N)cccc23)cc1	.	2µM	.	.	.	1.4µM
CCCCC1=CC2=C(c3ccco3)C(=O)C(C)(OC(=O)c3ccc(OC)cc3)C(=O)C2=CN1CC(C)C (configuration not stated)	-	3.26µM	-	-[12.3 µM]	?	5.17µM
OCC[C@@H]1C[C@H](O)[C@@H](O)[C@]2(Cc3ccccc3CO2)O1	-	-	-	.	-	-
CCC(NC(=O)c1cc(COc2ccc(C)nc2)on1)c1ccc(C)cc1 (configuration not stated)	?	16µM	-	-	-	?
c1ccc2c(c1)ncn2-c1ncnc2sc3c(c12)CCCC3	-	-	-	-	-	-
COc1ccc2ccccc2c1CN1CCc2nnc(C(NS(C)(=O)=O)C(C)C)n2CC1 (configuration not stated)	.	?	.	.	.	-
O=C1NC[C@H](CCCCN2CCN(CCC3CCCCC3)C(=O)C2=O)N(CCC2CCCCC2)C1=O	.	-	-	.	.	-
Cn1[nH]c(C(F)(F)F)cc1=O	-	-	-	-	-	-
CC1CC(C)(C)CC2(C1)NC(=O)N(CC(=O)Nc1c(F)cccc1F)C2=O (configuration not stated)	-	-	-	-	-	-
COc1cccc(-c2nnc(SCC(=O)NCc3ccc4c(c3)OCO4)n2Cc2ccco2)c1	40µM	-	-	-	-	-
CCOC(=O)c1oc2nc(CC(C)C)c3c(c2c1N)CCCC3	-	23µM	-	-	-	23µM

From PubChem
